# Test results as given in PubChem BioAssay (NCI).
# About 79,000 compounds went through this panel and 15% of them were active in at least one assay; those are over-represented in the sample as a whole. Unmarked numbers belong to inactive results. The source made the active and inactive calls. Rule as the data show it: active = growth inhibition above about 70%; inactive = the rest.
# How the values were obtained:
# [1] = NCI Yeast Anticancer Drug Screen. Data for the rad50 strain (AID 155);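 also: 0% = growth of vehicle-only cultures of the same strain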; conditions: S. cerevisiae rad50 strain growth inhibition, stronger effect = higher value
# Procedure, shortened: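 Genetically altered yeast (DNA repair pathway); compound treatment; growth inhibition vs vehicle ctrl.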
# [2] = NCI Yeast Anticancer Drug Screen. Data for the mec2-1 strain (AID 157); conditions: S. cerevisiae mec2-1 strain, stronger effect = higher value
# Procedure, shortened: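 Readout is yeast growth inhibition, normalised to vehicle-treated controls, in the mec2-1 strain exposed to compound.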
# [3] = NCI Yeast Anticancer Drug Screen. Data for the sgs1 mgt1 strain (AID 161);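 also: 0% = growth of cultures given vehicle only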; conditions: S. cerevisiae sgs1 mgt1 strain, stronger effect = higher value
# Procedure, shortened: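 Yeast cells carrying a defined DNA-repair defect were exposed to test compounds. Growth inhibition was measured relative to vehicle-treated controls.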
# [4] = NCI Yeast Anticancer Drug Screen. Data for the cln2 rad14 strain (AID 165);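 also: 0% = growth equal to vehicle treated cultures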; conditions: S. cerevisiae cln2 rad14 strain, stronger effect = higher value
# Procedure, shortened: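 Relative to vehicle controls, growth inhibition of compound-treated cln2 rad14 yeast was recorded.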
# [5] = NCI Yeast Anticancer Drug Screen. Data for the bub3 strain (AID 167); conditions: S. cerevisiae bub3 mutant strain, stronger effect = higher value
# Procedure, shortened: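 Yeast carrying a defined mutation is treated with each compound, and growth is compared with that of vehicle-exposed cells to give inhibition.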
# [6] = NCI Yeast Anticancer Drug Screen. Data for the mlh1 rad18 strain (AID 175); conditions: S. cerevisiae mlh1 rad18 strain growth inhibition, stronger effect = higher value
# Procedure, shortened: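 Test agents were incubated with a yeast strain of defined genotype (DNA damage repair defect). Inhibition of growth was derived by comparison with vehicle-exposed cultures.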
# [7] = at 5.0 µM (retest, dose inferred, filed as 0.5)
# [8] = at 50.0 µM (retest, dose inferred, filed as 5.0)
Structure (SMILES),"growth inhibition [1, 7]","growth inhibition [1, 8]",growth inhibition ([1]; at 50.0 µM),"growth inhibition [2, 7]","growth inhibition [2, 8]",growth inhibition ([2]; at 50.0 µM),"growth inhibition [3, 7]","growth inhibition [3, 8]",growth inhibition ([3]; at 50.0 µM),"growth inhibition [4, 7]","growth inhibition [4, 8]",growth inhibition ([4]; at 50.0 µM),"growth inhibition [5, 7]","growth inhibition [5, 8]",growth inhibition ([5]; at 50.0 µM),"growth inhibition [6, 7]","growth inhibition [6, 8]",growth inhibition ([6]; at 50.0 µM)
CN1c2ccccc2C(C)(C)C12C=Cc1cc(O)ccc1O2 (configuration not stated),20%,31%,70.8% (active),9%,10%,47.6%,8%,38%,61.9%,14%,23%,35.6%,-4%,51%,52.4%,-15%,33%,54.1%
CCCCCCCC/C=C1\CCC(CN(C)C)C1=O (configuration not stated),-2%,97% (active),89.6% (active),-35%,99% (active),93.2% (active),-13%,97% (active),90.7% (active),8%,95% (active),89.5% (active),-23%,98% (active),89.6% (active),-19%,97% (active),89.1% (active)
CCN(CC)CCNc1c(C)ccc2cccnc12,0%,7%,33.5%,-4%,-4%,35.9%,-2%,-2%,29.4%,-1%,-14%,-29.2%,-1%,2%,53.8%,0%,8%,51.5%
CC(=O)C(=Cc1ccc(C=C(C(C)=O)C(C)=O)cc1)C(C)=O,-1%,30%,45%,5%,40%,58.5%,11%,61%,58.5%,11%,8%,46.4%,-5%,30%,4.7%,22%,91% (active),94.7% (active)
COc1cccnc1/C=N/NC(N)=S,-4%,58%,69.5%,-4%,59%,69.9%,-4%,63%,73.9% (active),-6%,19%,48.5%,0%,60%,75.5% (active),-5%,70% (active),71.9% (active)
C1=NCCN=Cc2ccccc2NCCNc2ccccc21,3%,2%,55.2%,6%,-20%,58.6%,4%,41%,74.8% (active),15%,23%,53.5%,6%,6%,43.5%,-3%,-2%,69%
S=C(N/N=C(/c1ccccc1)c1ccccn1)Nc1cccc(Cl)c1,48%,88% (active),2.05%,32%,91% (active),3.3%,24%,88% (active),41.6%,25%,88% (active),17.6%,40%,85% (active),20.1%,36%,89% (active),26.1%
Cc1ccc([PH+](CC[PH+](c2ccccc2)c2ccccc2)c2ccc(C)cc2)cc1.Cc1ccc([PH+](CC[PH+](c2ccccc2)c2ccccc2)c2ccc(C)cc2)cc1.[Pt],40%,88% (active),88.8% (active),26%,91% (active),90.7% (active),33%,95% (active),91.3% (active),34%,93% (active),89.8% (active),29%,94% (active),90.7% (active),39%,93% (active),88.5% (active)
CC(=O)OC1C(C)OC(OC(=O)C2CCC3C(C2)OC2(CC(OC(=O)/C=C/c4ccccc4)C(C)CO2)C32CO2)C(OC2OC(C)C(O)C(OC(C)=O)C2O)C1O (configuration not stated),34%,97% (active),87.9% (active),36%,99% (active),92% (active),30%,99% (active),91.5% (active),45%,96% (active),88.1% (active),31%,99% (active),90.2% (active),31%,97% (active),85.2% (active)
